# Measured values reported in the supplement of paper PMC6555819.
# Columns and labels:
# Test in all cases: PBM binding z-score (relative to random genomic background probes); higher = stronger binding; sequences stand for … in GC…GCGATTGACAGCGTAGAATGAAGG
# [1] = system: FXR:RXRa (NR concentration 270 nM, RXRa partner concentration 90 nM)
# Summary of the method: (§1)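 Each nuclear receptor dimer, without ligand, was incubated for 1 h on custom Agilent 4×180K protein-binding microarrays. Binding was detected with antibodies against each partner (one per run), and scanned fluorescence was regression-normalized. The binding z-scores are referenced to random human genomic background probes.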
# [2] = system: LXRa:RXRa (NR concentration 270 nM, RXRa partner concentration 90 nM)
# Summary of the method: as §1
# [3] = system: LXRa homodimer (NR concentration 270 nM)
# Summary of the method: as §1
# [4] = system: LXRb:RXRa (NR concentration 270 nM, RXRa partner concentration 90 nM)
# Summary of the method: as §1
# [5] = system: LXRb homodimer (NR concentration 270 nM)
# Summary of the method: as §1
# [6] = system: PPARa:RXRa (NR concentration 270 nM, RXRa partner concentration 90 nM)
# Summary of the method: as §1
# [7] = system: PPARg:RXRa (NR concentration 180 nM, RXRa partner concentration 90 nM)
# Summary of the method: as §1
# [8] = system: PPARg:RXRa 270nM:90nM, anti-RXR (NR concentration 270 nM, RXRa partner concentration 90 nM)
# Summary of the method: as §1
# [9] = system: PPARg:RXRa 30nM:10nM, anti-RXR (NR concentration 30 nM, RXRa partner concentration 10 nM)
# Summary of the method: as §1
# [10] = system: PPARg:RXRa 90nM:30nM, anti-RXR (NR concentration 90 nM, RXRa partner concentration 30 nM)
# Summary of the method: as §1
# [11] = system: PPARg:RXRa DBDmut IVT, anti-RXR (DBD mutation: RXRa K156A/R161A, NR concentration 270 nM, RXRa partner concentration 90 nM)
# Summary of the method: as §1
# [12] = system: PPARg:RXRa IVT, anti-PPARg (NR concentration 270 nM, RXRa partner concentration 90 nM)
# Summary of the method: as §1
# [13] = system: PPARg DBDmut:RXRa IVT, anti-PPARg (DBD mutation: PPARg1 K132A/R137A, NR concentration 270 nM, RXRa partner concentration 90 nM)
# Summary of the method: as §1
# [14] = system: PPARg DBDmut IVT, anti-PPARg (DBD mutation: PPARg1 K132A/R137A, NR concentration 270 nM)
# Summary of the method: as §1
# [15] = system: PPARg homodimer (NR concentration 180 nM)
# Summary of the method: as §1
# [16] = system: PXR:RXRa (NR concentration 270 nM, RXRa partner concentration 90 nM)
# Summary of the method: as §1
# [17] = system: PXR homodimer (NR concentration 270 nM)
# Summary of the method: as §1
# [18] = system: RARa:RXR (NR concentration 270 nM, RXRa partner concentration 90 nM)
# Summary of the method: as §1
# [19] = system: RARa homodimer (NR concentration 270 nM)
# Summary of the method: as §1
# [20] = system: RARb:RXRa (NR concentration 270 nM, RXRa partner concentration 90 nM)
# Summary of the method: as §1
Sequence,PBM binding z-score [1],PBM binding z-score [2],PBM binding z-score [3],PBM binding z-score [4],PBM binding z-score [5],PBM binding z-score [6],PBM binding z-score [7],PBM binding z-score [8],PBM binding z-score [9],PBM binding z-score [10],PBM binding z-score [11],PBM binding z-score [12],PBM binding z-score [13],PBM binding z-score [14],PBM binding z-score [15],PBM binding z-score [16],PBM binding z-score [17],PBM binding z-score [18],PBM binding z-score [19],PBM binding z-score [20]
CAAACTAGGTCAAAGGTCGAAGTCGAGCCAACCA,7.06,5.62,1.41,4.93,0.909,7.28,13.9,11.2,14.3,13.6,8.87,9.27,5.32,3.95,3.95,5.77,0.27,8.46,0.524,4.71
CCTGCTAGGTCATGGTCAGCTACTCTACAGTATG,3.3,2.34,0.256,1.42,-0.441,3.16,2.56,2.72,0.637,1.67,4.23,3.88,0.29,0.349,1.41,0.866,-0.32,2.09,-0.0662,4.04
ATACCAAGGTGATCGTGAGGTCGTTGAAACTAAC,2.15,1.49,0.854,1.6,0.171,2.03,0.268,0.273,-0.226,0.172,0.647,1.34,0.138,0.0797,1.05,3.33,1.61,2.57,0.829,1.7
CCTAGCAGGCCAGGATCACTCAAGCATTTCGCTT,-0.0228,-0.302,-0.315,-0.395,-0.796,-0.414,-0.143,-0.455,-0.969,-0.909,0.271,-0.507,-1.72,-1.21,-0.29,-0.547,-0.646,-0.792,-0.0748,-0.149
CCTTGTTGGTCAAGGTCACACACGCTATAGGTAC,4.42,3.87,2.19,3.91,0.763,4.27,3.05,3.47,1.21,2.69,2.48,3.71,1.18,0.66,2.49,4.23,1.5,4.45,1.4,4.3
CCAACTGGGGCAAGGTTACCATAACGCACAGCCA,0.213,0.726,-0.0339,0.872,-0.862,2.49,4.28,4.62,2.01,4.22,5.12,5.51,0.138,-0.27,0.543,0.378,0.0268,0.879,0.291,1.78
TCTATTAGTTGATTAGGGCAAACGAAACAGCGGA,0.336,0.43,0.307,0.724,0.369,0.691,0.317,1.62,3.24,2.29,1.88,1.04,0.889,1.04,0.195,0.343,0.106,0.325,0.996,0.708
TAGCCTTGGTCAGATCGGGCCAGTATACGCTATA,-0.504,-0.892,-0.925,-0.995,-0.904,-0.565,-0.0905,-0.29,-0.644,-0.566,-0.7,-0.297,-0.203,-1.18,-1.31,-0.578,-0.538,-0.611,-1.58,0.307
CAAACTAGGTCACCGCAAGGTCAAAGTCCGCATG,6.27,5.91,5.31,5.42,1.37,6.06,9.19,7.84,5.73,7.81,8.65,8.87,6.76,3.92,8.41,6.08,2.22,6.85,2.14,5
ATCGAAAGGTCGCGGTGAGTATAGAGAAAGGGAA,6,4.14,0.362,3.7,0.371,5.23,4.84,4.74,1.65,3.31,0.748,2.76,0.634,0.427,1.87,3.21,0.401,3.63,0.883,4.66
GCATATAGGTAATACAAGGTGAAAGGCCGATTGT,0.496,1.99,0.36,0.488,-0.248,1.97,2.16,2.86,1.05,2.2,3.82,3.44,0.554,0.825,0.878,0.592,0.222,1.66,0.91,0.547
TAATATAGGTAATACAGGTGAAAGTCGGCATCTA,0.455,1.04,0.599,0.603,0.797,2.57,3.18,3,2,2.17,5.72,5.56,2.44,1.91,1.32,0.362,0.607,0.476,1.83,0.621
ATCTCTAGGTAACCAAGTTCCGTGAATGCCGAAC,-0.0612,0.165,0.165,0.157,0.617,0.45,0.308,0.331,-0.073,0.181,3.6,2.9,0.664,0.557,0.453,0.03,0.0548,0.264,0.19,0.435
ATCTCTAGGTAACCAAGTTCAGTGAATGCCGAAC,0.707,1.04,0.708,0.638,0.763,1.33,0.617,0.913,0.376,0.682,3.64,3.09,0.611,1.02,1,1.86,1.98,0.882,0.575,1.36
AGAATGAGGTTATGCGTAGATCAGGGAAGAAAGT,1.66,1.51,-0.231,1.31,-0.169,3.1,1.44,2,0.664,1.12,2.31,2.01,0.845,0.71,0.621,0.966,0.308,1.32,0.403,1.57
CCTACTGTGCCAAGGTCATTGATCAGTCAAAGCA,3.24,3.74,1.67,3.26,0.681,4.05,3.18,3.78,1.24,2.83,3.52,3.07,-0.148,0.41,2.81,3.87,1.91,3.76,1.37,3.28
CAAACTAGGTCATGGTCAAAGTCGGTTTGTGCCA,3.73,2.64,0.245,1.94,0.0742,4.74,8.15,6.86,4.7,6.63,8.43,8.57,2.9,1.82,2.21,1.75,-0.231,2.44,0.58,4.01
CATACAGGGTCACCTAGGCCAGAGTAGGGACGGC,6.41,4.26,0.036,3.35,0.688,5.64,6.1,5.1,2.1,3.77,1.55,4.32,1.86,1.64,1.65,3.56,0.395,4.49,0.259,4.41
GCTCGGAGGACAAGGTCTGAGCTTTGTCCGTAGA,-0.67,-0.493,-0.867,-0.602,-1.01,-0.36,-1.05,-0.462,-1.11,-1,-0.275,-0.493,-0.968,-1.01,-0.929,-0.656,-0.919,-0.399,-1.72,0.963
GATAAAGGGTCAAGGCCAGAGTACGCGTATTGAT,7.29,5.43,0.637,4.49,0.548,6.28,6.56,6.32,3.17,5.23,3.62,4.58,0.966,0.381,3.16,4.19,0.42,5.07,0.732,5.26
GCAGACAGGTGAAACGCAGGAAACTCAGGGTGGC,-0.517,-0.226,-0.695,-0.346,-1.08,0.952,0.592,-0.351,-0.59,-0.582,0.874,0.378,-0.857,-0.37,-0.537,-0.387,-0.338,-0.0101,-0.25,0.527
CAAACTAGGTCACAGAGGTCAAAGCCCGTGCGTA,7.26,6.74,6.92,5.93,1.72,6.63,10.4,8.24,7,8.42,8.71,9.13,4.98,2.72,4.59,6.66,10.8,7.48,2.65,5.27
CCTATTGGGCCATTCAGAGGTCATTGATCATATG,3,4.68,6.08,4.04,0.58,3.65,1.17,2.6,0.568,1.77,2.6,2.48,0.246,0.228,1.37,4.71,2.54,4.7,0.541,3.28
CGTCCAAGGTCAATGGTCAGTGAAGAGATGACGG,6.47,4.43,0.613,3.19,0.452,4.93,4.14,4.38,1.83,3.55,3.08,3.44,1.01,-0.0239,2.84,3.33,1.16,3.98,0.654,5.08
ACTAGCAGGCCAAGTTTGGGTCACTGAAACAAAG,0.428,0.0569,-0.409,0.671,-0.515,1.52,0.0239,0.587,-0.227,-0.112,0.913,1.45,-0.659,-0.796,0.506,0.641,-0.0145,1.25,-0.321,2
TCTATTAGTTGATTAGGGCAACGGAAACAGCGGA,0.551,0.44,0.103,0.473,0.812,0.801,0.284,1.99,3.35,3,2.04,1.27,0.436,0.954,0.288,0.192,0.475,0.276,0.743,0.963
CGTCCAAGGTCATAGGAGGTCGGTGAAGACAGAT,7.17,6.22,1.31,4.11,0.234,5.36,4.31,4.86,1.6,3.35,2.55,3.51,-0.173,0.224,2.9,6.03,1.77,4.4,0.95,4.89
GCGACTGGGGCAAAGCAGGTAACCATAAGGTTGG,-0.15,-0.576,-0.622,-0.339,-0.997,0.96,1.1,1.08,-0.433,0.285,4.21,3.7,-0.574,-0.498,-0.0633,-0.292,-0.741,0.385,-0.971,0.691
